# Data as given in the supplement of paper PMC11732987, “Enantioselective OTUD7B fragment discovery through chemoproteomics screening and high-throughput optimisation” (Communications Chemistry, 2025).
# Values without a mark were called inactive.
# Experiments:
# Experiment in all cases: log2 ratio of Biotin-Ahx-Ub-VS probe labelling (fragment/DMSO); higher = less target engagement (more negative = stronger competition), active = hit call of the paper (q ≤ 0.05, log2 ratio ≤ -1)
# Conditions in all cases: compound concentration: 200 uM; treatment time: 3 h
# USP19 = target: T1, USP19 (UniProt O94966)
# T1 sequence (whole entry): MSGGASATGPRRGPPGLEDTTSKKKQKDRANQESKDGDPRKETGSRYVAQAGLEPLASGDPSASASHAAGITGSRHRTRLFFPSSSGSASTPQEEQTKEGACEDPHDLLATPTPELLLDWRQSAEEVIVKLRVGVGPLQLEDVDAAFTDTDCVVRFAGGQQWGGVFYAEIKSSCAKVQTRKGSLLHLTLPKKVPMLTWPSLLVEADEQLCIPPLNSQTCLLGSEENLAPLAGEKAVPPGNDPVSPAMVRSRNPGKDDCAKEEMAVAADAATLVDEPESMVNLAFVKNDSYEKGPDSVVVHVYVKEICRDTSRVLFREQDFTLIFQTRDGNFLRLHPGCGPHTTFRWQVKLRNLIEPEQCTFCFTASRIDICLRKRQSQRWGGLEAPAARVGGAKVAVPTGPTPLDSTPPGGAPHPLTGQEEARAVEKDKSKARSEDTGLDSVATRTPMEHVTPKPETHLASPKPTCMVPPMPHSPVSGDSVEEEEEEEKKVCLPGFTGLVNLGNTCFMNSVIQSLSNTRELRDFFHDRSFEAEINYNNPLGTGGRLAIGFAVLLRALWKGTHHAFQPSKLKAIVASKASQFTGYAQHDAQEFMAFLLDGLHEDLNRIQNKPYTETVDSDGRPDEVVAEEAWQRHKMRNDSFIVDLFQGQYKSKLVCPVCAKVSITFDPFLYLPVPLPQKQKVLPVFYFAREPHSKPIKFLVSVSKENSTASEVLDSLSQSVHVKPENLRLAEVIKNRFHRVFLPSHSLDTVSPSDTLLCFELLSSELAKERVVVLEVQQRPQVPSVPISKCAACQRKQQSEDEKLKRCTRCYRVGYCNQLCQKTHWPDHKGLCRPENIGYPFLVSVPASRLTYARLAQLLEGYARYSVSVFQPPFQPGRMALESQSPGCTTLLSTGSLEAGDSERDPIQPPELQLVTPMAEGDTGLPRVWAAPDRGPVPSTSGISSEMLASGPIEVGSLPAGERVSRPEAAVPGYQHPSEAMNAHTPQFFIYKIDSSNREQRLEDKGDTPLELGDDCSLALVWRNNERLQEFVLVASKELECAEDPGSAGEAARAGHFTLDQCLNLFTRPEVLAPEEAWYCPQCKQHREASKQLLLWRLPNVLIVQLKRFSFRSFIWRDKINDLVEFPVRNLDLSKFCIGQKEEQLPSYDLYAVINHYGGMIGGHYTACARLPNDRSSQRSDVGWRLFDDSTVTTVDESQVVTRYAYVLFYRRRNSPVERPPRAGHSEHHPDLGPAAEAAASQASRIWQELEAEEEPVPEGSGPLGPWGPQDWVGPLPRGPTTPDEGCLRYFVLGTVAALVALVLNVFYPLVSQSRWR
# Summary of the method: (§1)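 The table lists average log2 ratios of fragment over vehicle, from an unpaired t-test on global-median-normalised Spectronaut label-free quantities. Proteins with ≥2 unique peptides were used. Samples were HEK293T lysate (495 µg) treated in triplicate with fragment at 200 µM or vehicle for 3 h, then with Biotin-Ahx-Ub-VS (0.5 µM final) for 1 h, with labelled DUBs NeutrAvidin-enriched and run by diaPASEF LC-MS/MS.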
# USP22 = target: T2, USP22 (UniProt Q9UPT9)
# T2 sequence (whole entry): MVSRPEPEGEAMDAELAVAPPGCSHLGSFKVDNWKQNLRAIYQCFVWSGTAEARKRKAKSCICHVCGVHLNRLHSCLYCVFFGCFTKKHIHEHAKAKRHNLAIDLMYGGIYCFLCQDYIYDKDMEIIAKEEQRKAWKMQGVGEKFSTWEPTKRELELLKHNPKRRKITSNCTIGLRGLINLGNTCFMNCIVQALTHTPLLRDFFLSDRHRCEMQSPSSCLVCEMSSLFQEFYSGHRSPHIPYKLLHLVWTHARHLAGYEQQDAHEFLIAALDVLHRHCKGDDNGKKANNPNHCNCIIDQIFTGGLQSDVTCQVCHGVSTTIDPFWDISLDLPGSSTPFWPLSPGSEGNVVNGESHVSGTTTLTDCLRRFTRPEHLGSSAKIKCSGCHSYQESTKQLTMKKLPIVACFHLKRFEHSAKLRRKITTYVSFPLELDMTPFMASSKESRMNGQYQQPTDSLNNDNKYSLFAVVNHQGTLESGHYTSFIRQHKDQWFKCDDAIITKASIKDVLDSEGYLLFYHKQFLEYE
# Summary of the method: as §1
# USP24 = USP24 (UniProt Q9UPU5)
# Chain of USP24 (Q9UPU5 whole entry): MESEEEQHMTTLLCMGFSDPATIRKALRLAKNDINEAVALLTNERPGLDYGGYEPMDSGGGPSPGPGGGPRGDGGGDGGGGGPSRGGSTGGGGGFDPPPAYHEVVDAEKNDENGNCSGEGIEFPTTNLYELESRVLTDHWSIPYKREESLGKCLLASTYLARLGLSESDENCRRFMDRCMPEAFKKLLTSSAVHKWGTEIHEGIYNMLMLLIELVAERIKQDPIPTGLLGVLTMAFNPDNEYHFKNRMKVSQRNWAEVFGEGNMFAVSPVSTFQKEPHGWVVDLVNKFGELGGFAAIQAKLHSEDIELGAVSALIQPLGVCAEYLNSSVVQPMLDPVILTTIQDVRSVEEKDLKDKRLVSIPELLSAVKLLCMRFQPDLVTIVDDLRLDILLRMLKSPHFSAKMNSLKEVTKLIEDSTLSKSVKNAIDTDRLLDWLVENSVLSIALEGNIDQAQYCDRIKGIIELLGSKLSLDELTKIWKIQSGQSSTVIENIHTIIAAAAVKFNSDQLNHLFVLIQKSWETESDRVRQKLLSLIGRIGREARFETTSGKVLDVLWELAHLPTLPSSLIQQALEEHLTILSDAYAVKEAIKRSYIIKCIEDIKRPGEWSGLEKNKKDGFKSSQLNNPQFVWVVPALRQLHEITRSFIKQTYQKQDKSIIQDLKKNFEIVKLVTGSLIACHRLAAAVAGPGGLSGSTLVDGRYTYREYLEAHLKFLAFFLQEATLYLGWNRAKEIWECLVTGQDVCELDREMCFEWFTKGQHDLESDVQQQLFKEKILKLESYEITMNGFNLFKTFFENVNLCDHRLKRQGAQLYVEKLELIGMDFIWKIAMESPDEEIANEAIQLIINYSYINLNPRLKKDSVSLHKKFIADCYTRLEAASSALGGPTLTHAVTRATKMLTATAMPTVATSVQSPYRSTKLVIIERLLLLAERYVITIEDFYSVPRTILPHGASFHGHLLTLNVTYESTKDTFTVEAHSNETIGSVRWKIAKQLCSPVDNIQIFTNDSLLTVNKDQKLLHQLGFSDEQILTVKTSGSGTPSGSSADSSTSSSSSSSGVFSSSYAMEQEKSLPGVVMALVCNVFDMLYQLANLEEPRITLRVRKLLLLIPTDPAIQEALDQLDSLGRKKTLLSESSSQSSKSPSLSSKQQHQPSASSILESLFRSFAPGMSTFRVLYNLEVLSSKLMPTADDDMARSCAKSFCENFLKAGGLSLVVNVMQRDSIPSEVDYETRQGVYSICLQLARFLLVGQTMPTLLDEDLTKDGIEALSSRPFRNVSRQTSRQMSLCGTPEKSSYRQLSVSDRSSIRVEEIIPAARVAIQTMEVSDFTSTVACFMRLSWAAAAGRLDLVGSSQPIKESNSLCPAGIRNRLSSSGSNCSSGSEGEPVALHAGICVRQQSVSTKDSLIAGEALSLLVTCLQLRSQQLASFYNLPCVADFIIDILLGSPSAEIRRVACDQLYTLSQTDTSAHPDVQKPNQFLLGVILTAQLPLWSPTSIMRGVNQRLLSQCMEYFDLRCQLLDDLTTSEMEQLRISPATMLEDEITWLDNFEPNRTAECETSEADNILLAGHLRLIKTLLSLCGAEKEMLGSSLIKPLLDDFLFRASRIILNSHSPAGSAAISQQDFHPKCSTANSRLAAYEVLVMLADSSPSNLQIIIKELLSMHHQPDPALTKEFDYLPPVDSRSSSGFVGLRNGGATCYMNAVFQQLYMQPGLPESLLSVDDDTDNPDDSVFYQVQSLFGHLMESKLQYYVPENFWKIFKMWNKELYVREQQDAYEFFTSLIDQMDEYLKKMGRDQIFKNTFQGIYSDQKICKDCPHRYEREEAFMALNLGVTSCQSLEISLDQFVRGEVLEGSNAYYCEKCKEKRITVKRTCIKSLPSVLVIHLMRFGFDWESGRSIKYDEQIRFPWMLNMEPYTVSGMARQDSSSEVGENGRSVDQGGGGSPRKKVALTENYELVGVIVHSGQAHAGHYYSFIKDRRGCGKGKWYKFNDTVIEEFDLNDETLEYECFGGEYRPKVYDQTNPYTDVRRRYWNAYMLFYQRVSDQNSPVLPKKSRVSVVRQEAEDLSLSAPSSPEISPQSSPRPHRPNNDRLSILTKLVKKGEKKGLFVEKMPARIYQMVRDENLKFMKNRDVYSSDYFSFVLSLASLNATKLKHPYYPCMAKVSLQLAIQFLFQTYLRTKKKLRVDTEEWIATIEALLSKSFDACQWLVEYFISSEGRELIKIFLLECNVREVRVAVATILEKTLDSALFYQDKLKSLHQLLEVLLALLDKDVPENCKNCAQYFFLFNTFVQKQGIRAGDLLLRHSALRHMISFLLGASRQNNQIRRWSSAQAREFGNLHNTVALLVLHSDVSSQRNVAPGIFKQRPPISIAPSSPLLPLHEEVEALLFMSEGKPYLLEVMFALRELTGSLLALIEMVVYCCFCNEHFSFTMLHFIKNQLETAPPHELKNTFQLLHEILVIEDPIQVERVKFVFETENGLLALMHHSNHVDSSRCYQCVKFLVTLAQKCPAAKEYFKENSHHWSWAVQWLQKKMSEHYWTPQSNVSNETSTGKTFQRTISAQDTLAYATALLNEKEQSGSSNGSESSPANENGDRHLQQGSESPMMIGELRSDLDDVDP
# Summary of the method: as §1
# USP25 = target: T3, USP25 (UniProt Q9UHP3)
# T3 sequence (whole entry): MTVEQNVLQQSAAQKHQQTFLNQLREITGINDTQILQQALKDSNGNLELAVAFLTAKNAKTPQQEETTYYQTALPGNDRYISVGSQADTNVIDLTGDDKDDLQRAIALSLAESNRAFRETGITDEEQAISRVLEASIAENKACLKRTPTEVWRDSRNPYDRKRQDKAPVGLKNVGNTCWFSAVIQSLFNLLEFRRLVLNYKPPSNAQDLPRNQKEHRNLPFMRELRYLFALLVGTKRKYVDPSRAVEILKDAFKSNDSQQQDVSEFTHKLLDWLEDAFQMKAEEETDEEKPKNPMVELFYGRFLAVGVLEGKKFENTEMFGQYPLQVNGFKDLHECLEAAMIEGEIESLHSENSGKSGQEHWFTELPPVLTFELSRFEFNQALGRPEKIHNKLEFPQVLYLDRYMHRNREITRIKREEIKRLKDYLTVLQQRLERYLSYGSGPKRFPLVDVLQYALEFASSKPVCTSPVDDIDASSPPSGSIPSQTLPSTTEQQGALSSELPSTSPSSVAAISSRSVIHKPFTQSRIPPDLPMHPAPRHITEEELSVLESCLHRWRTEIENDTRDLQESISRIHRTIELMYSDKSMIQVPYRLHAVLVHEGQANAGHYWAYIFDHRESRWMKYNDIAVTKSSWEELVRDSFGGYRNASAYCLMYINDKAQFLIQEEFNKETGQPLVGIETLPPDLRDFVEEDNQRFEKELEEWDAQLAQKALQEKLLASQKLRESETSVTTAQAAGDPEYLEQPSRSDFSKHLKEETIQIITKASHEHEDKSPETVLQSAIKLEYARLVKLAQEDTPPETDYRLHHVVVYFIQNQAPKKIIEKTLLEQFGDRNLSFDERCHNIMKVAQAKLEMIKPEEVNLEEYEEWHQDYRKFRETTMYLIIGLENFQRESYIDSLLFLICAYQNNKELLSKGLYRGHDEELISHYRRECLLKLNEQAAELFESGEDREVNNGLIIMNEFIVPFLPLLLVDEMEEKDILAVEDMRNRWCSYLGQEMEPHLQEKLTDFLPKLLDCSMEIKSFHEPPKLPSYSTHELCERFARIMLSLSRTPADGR
# Summary of the method: as §1
# USP28 = target: T4, USP28 (UniProt Q96RU2)
# T4 sequence (whole entry): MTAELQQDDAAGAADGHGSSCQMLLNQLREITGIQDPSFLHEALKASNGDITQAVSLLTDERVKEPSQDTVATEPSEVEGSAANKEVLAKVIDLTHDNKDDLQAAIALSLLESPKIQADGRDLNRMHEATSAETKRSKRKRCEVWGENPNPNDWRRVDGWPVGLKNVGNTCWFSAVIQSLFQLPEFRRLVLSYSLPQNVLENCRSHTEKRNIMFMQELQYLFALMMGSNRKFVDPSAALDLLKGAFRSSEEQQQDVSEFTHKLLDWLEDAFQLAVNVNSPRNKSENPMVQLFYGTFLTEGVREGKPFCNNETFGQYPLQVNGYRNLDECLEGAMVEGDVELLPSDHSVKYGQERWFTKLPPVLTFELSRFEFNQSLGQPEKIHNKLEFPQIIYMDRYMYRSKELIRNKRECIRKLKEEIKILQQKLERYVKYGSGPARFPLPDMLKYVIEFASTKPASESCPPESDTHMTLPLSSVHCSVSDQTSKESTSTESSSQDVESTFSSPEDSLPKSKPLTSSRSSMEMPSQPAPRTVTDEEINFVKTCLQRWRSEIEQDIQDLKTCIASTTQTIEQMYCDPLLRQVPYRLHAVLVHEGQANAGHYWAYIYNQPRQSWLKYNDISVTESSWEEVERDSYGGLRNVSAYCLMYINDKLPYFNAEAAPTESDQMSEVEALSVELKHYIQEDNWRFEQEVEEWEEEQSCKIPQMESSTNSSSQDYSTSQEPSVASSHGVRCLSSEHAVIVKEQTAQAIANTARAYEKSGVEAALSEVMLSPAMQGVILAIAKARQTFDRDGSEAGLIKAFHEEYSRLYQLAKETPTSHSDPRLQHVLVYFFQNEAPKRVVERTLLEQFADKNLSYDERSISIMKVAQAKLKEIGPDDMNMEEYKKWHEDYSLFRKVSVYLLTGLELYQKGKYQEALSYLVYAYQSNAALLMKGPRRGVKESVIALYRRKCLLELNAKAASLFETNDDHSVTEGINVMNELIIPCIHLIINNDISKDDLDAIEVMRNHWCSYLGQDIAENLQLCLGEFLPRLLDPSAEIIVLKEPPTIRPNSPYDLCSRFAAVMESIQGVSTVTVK
# Summary of the method: as §1
structure (smiles),measurement,setting,value
Cc1ccccc1CN(C)C(=O)CCl,log2 ratio of Biotin-Ahx-Ub-VS probe labelling,USP19,-0.829
same,log2 ratio of Biotin-Ahx-Ub-VS probe labelling,USP22,-0.0794
same,log2 ratio of Biotin-Ahx-Ub-VS probe labelling,USP24,-1.38 (active)
same,log2 ratio of Biotin-Ahx-Ub-VS probe labelling,USP25,-1.03 (active)
same,log2 ratio of Biotin-Ahx-Ub-VS probe labelling,USP28,-1.35 (active)
